Assay outcomes from PubChem.
Compounds with a hit are over-represented: about 3.9% of the library has one in this group of screens.
FBA Mtb inh: Mtb fructose-bisphosphate aldolase inhibition; P9WQA3; purified M. tuberculosis FBA, fluorescence read-out; inhibition, % at 1 µM; 360,000 tested, 2.3% active; AID 588726; in the data active = inhibition above about 27%;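 note: 0% = vehicle and 100% = reference inhibitor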
Target sequence (P9WQA3 whole entry, looked up): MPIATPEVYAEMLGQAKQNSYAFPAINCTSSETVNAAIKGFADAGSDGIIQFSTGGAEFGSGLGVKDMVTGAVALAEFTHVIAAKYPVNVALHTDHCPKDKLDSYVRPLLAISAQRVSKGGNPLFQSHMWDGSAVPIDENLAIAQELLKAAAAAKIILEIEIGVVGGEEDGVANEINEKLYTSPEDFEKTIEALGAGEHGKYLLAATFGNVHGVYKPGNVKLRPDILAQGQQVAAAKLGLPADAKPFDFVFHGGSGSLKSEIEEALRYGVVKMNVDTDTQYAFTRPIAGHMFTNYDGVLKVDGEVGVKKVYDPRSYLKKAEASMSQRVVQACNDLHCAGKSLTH
GDH-TPI inh: inhibits GDH-TPI coupling enzymes, artifact for Mtb FBA screen; GDH-TPI coupled enzyme counterscreen, NADH absorbance; inhibition, % at 4.8 µM; 360,000 tested, 1.2% active; AID 588335;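 note: 0% = DMSO wells and 100% = wells lacking the enzyme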
BH1578 lux ind: quorum light induction in luxS cqsA deficient V. cholerae. V. cholerae BH1578 lux reporter, luminescence, 6 h. activation, % at 18.7 µM. 350,000 tested, 0.16% active; in the data active = activation mostly above about 9.7%, no sharp cut-off
CCHF vOTU inh: CCHFV vOTU protease inhibition. 370,000 tested, 0.55% active. Pep-AMC fluorescence. inhibition, % at 11.5 µM. AID 651958; note: 0% = vehicle wells with enzyme and 100% = no enzyme wells
Active calls of the source: *; i = inactive; / = no result shown; + = active, no number; ! = repeats disagree. Cut-off read from the data, not from the text of the source, unless noted: active = inhibition above about 30%; inactive = the rest.

SMILES	FBA Mtb inh	GDH-TPI inh	BH1578 lux ind	CCHF vOTU inh
CCCCOCCCn1c(-c2ccco2)nc2nc3ccccc3nc21	+	29	-3	-190
Cc1cccnc1C1=NOC(Cc2ccccc2)C(=O)N1Cc1ccc(F)cc1 (centres undefined)	-1	-3	-1	4
COc1ccc(-c2cc(-c3ccccc3)[n+](C)c(-c3ccccc3)c2)cc1	35*	19	-1	-24
CCc1cc(=O)oc2c3c(cc(OCC(=O)NCc4ccncc4)c12)OC(C)(C)CC3	+	16	0	-179
C=C(C)CSc1nc2ccccc2c(=O)n1-c1c(C)n(C)n(-c2ccccc2)c1=O	1	5	i	-11
Cc1onc(-c2ccccc2)c1-c1ccc(S(N)(=O)=O)cc1	-2	8	i	0
O=C(N/N=C/c1cccnc1)/C(=C\c1cccs1)NC(=O)c1ccccc1	-1	47*	0	21
O=C(/C=C/c1ccccc1)NCCc1nc2ccccc2[nH]1	2	3	i	7
c1ccc2c(N3CCCCC3)nc(N3CCCC3)nc2c1	9	-4	13	12
COC(=O)Cc1ccc(NC(=O)C(c2ccccc2)c2ccccc2)cc1	-2	-3	0	3
Cc1cc(-c2ccccc2)nc(N/N=C/c2ccc(N(C)C)cc2)n1	0	31*	0	8
NC(=O)c1nn(-c2ccccc2)nc1N	+	5	0	-88
O=C(NCCC1=CCCCC1)C1CCCN(S(=O)(=O)c2cnc[nH]2)C1 (centres undefined)	0	11	0	1
COc1cc(/C=C/C(=O)NC(=O)c2ccccc2O)ccc1OC(C)=O	5	25	-1	3
COC(=O)c1ccc(C(=O)OC)c(NC(=O)Cc2cccs2)c1	10	11	0	-16
O=C(COc1ccccc1F)c1ccc(O)cc1O	-2	50*	1	15
COc1ccccc1CNC(=O)C1CCCN(S(=O)(=O)c2c(C)[nH]c(=O)[nH]c2=O)C1 (centres undefined)	65*	5	i	23
COc1ccc(Cn2c(N)c(C#N)c3nc4ccccc4nc32)cc1	179*	8	i	-118
O=C(Cc1ccc(F)cc1)Nc1ccc(S(=O)(=O)N2CCCCC2)cc1	2	3	0	-4
O=C(COc1ccccc1)Nc1c2c(nn1-c1ccccc1)CS(=O)(=O)C2	3	1	i	12
COCc1cc(=O)n2c([nH]c3ccccc32)c1C#N	+	19	i	-225
Cc1ccc(C)c(NC(=O)C2CCCN(S(=O)(=O)c3c(C)noc3/C=C/N(C)C)C2)c1 (centres undefined)	-4	38*	-4	5
COc1ccc(/C=C2/SC(=S)N(c3ccc(S(=O)(=O)Nc4nccs4)cc3)C2=O)cc1	-6	12	0	13
Cc1nc2ccccc2c(=O)n1/N=C/c1ccc(O)cc1	0	29	-2	9
Cn1c2ccccc2c(=O)c2ccc(C#CC3(O)CCCCC3)cc21	171*	12	i	-42
SMILES	FBA Mtb inh	GDH-TPI inh	BH1578 lux ind	CCHF vOTU inh
CCOc1ncccc1C(=O)NC(C)CCc1ccccc1 (centres undefined)	2	3	i	0
N=c1c(C(=O)NCC2CCCO2)cc2c(=O)n3ccccc3nc2n1Cc1ccccc1Cl (centres undefined)	166*	6	7	-146
N#Cc1nc(-c2cccc3ccccc23)oc1NCC1CCCO1 (centres undefined)	+	9	0	-268
CCN1CCN(C2=C(NS(=O)(=O)c3ccc(C)cc3)C(=O)c3ccccc3C2=O)CC1	1	3	i	44*
CCN(CC)C(=O)C1=C(C)Nc2nc3ccccc3n2C1c1cccc(OC)c1 (centres undefined)	2	-9	-1	-2
O=C(N/N=C/c1ccc([N+](=O)[O-])cc1)c1ccc2nc[nH]c2c1	-3	37*	i	19
CC(C)n1c(-c2ccc(N(C)C)cc2)nc2ccccc21	185*	11	-1	-40
CC(C)N1CCc2c(sc(NC(=O)c3ccc(C(=O)c4ccccc4)cc3)c2C(N)=O)C1	-3	8	0	10
Cc1cc(S(=O)(=O)NCc2ccccc2)ccc1OCC(=O)NCc1ccncc1	1	4	0	-16
Cc1ccc(N(C)S(=O)(=O)c2c(C)noc2/C=C/N(C)C)cc1	4	34*	0	13
CC1CC(C)CN(C(=O)COC(=O)c2nccnc2N)C1 (centres undefined)	180*	1	1	-153
CC[C@@]1(O)C(=O)OCc2c1cc1n(c2=O)Cc2cc3c(N)cccc3nc2-1	5	33*	i	5
N#CCc1c(C#N)c(N)nc(Nc2ccccc2)c1C#N	-2	31*	0	2
O=c1cc(CN2CCN(Cc3ccccc3)CC2)c2ccc(O)c(O)c2o1	5	12	-1	-8
Cn1c(=O)c2c(nc(N/N=C/c3ccncc3)n2Cc2ccccc2)n(C)c1=O	-1	59*	i	7
Cc1ccn(C(=O)c2cc3cc(Cl)ccc3oc2=O)n1	3	9	i	-9
COc1ccc(C(O)c2ncc(-c3ccccc3OC)[nH]2)cc1F (centres undefined)	-3	3	0	15
O=C1CCCC2=C1C(c1cccnc1)Nc1ccccc1N2 (centres undefined)	-14	31*	3	-4
Cc1ccc2cc3cc(C(=O)NCc4ccc5c(c4)OCO5)oc3nc2c1	-7	26	i	8
O=C(N/N=C\c1ccc(COc2ccc([N+](=O)[O-])cc2)o1)c1ccc(Cl)cc1	0	42*	1	6
N#C/C(=C\C=C\c1ccccc1)C(=O)NCc1ccco1	-5	63*	0	-7
COc1ccc2c(c1OC)C(=O)OC2CC(=O)c1ccc(N(C)C)cc1 (centres undefined)	-8	31*	0	26
CCCCN(C=O)c1c(CC)nc2ccc(C(=O)N3CCCCC3)cn12	1	-4	5	5
CCN1CCN(c2nc3c(C)cccn3c(=O)c2/C=C(\C#N)C(=O)NCCCOC)CC1	143*	-5	i	-81
Cc1ccc(NC(=O)CSc2n[nH]c(C)c2[N+](=O)[O-])cc1C	0	4	0	12
SMILES	FBA Mtb inh	GDH-TPI inh	BH1578 lux ind	CCHF vOTU inh
Fc1ccccc1CSc1ccc(-c2ccco2)nn1	4	7	1	-3
COC(=O)C1=CN(C)C=C(C(=O)OC)C1c1ccccc1Cl	199*	19	-1	-208
N#C/C(=C\c1cccs1)C(=O)NCc1ccco1	0	29	-3	24
COCCCNC(=O)c1ccc2c(c1)ncn2-c1ccc(C)cc1C	150*	1	i	-9
CC1CCCN(C(=O)/C(=C/c2ccco2)NC(=O)c2ccccc2)C1 (centres undefined)	-3	-2	i	14
O=C(N=Nc1c(O)[nH]c2ccccc12)c1cc(-c2cccs2)[nH]n1	-2	35*	i	3
Cc1ccc(NC(=O)c2c(Cl)nc3ccccn23)cc1	0	7	0	5
N=c1c(C(=O)NCC2CCCO2)cc2c(=O)n3ccccc3nc2n1Cc1ccc(Cl)cc1 (centres undefined)	+	0	0	-194
COc1cccc(C(=O)Nc2nnc(-c3ccccc3)s2)c1	19	36*	-1	0
COc1cccc(-c2cc(C(=O)Nc3nc4ccccc4s3)c3ccccc3n2)c1	4	33*	0	-12
O=C(Nc1ccc(Cl)cc1)NC1CCCCNC1=O (centres undefined)	-3	6	i	-16
